Test results as given in PubChem BioAssay AID602340 (Broad Institute, 2012).
Hit rate of the full screen: of about 330,000 compounds, about 2,600 (0.79%) were called active. This excerpt belongs to a sample that is enriched for actives. A number with no mark means an inactive call.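 Rule for the calls: active = mean ATP rescue above about 67%, or every replicate alone reaching that limit (limit read from the data, passing the limit was not always enough); inconclusive = no clear call, values can overlap the other calls; inactive = mean under the limit and some replicate under it.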

experiment: protection of differentiated C2C12 cells from simvastatin – single point, plate reader, primary screen (AID 602340); conditions: C2C12 myotubes + simvastatin, ATP luminescence, 48 h; at 7.49 µM; active compounds read high; scaled: DMSO 0, geranylgeraniol control 100;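 note: myotubes were challenged with 10 µM simvastatin during compound exposure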

Structure (SMILES)	rescue of ATP level
C[C@@H](NC(=O)[C@H]1[C@H](CO)[C@H]2Cn3c(cccc3=O)[C@@H]1N2Cc1cccnc1)c1ccccc1	-8.14%
CO[C@@H]1CN(C)C(=O)c2cc(NC(C)=O)ccc2OC[C@H](C)N(Cc2ccccc2F)C[C@@H]1C	-2.5%
CS(=O)(=O)Nc1ccc2c(c1)[C@H]1C[C@H](CC(=O)NCc3ccc(Cl)cc3)O[C@@H](CO)[C@H]1O2	-4.85%
CCCNC(=O)C[C@H]1C[C@@H]2c3cc(NC(=O)C4CCOCC4)ccc3O[C@@H]2[C@@H](CO)O1	-1.71%
O=C(NCc1ccco1)C1CCCN(S(=O)(=O)c2ccccc2)C1 (stereo not drawn)	133% (active)
COC(=O)Nc1sc2nc(C)cc(C)c2c1-n1cccc1	-7.59%
CO[C@H]1CN(C)C(=O)c2cc(NC(=O)c3ccc4c(c3)OCO4)ccc2OC[C@@H](C)N(CCC(F)(F)F)C[C@H]1C	6.03%
COc1ccccc1N1CCN(C(=O)CSc2nnc(-c3ccoc3C)o2)CC1	2.45%
CO[C@@H]1CC[C@@H]2CCOc3ccc(C#N)cc3C(=O)N(C)[C@H](C)C(=O)N(C)C[C@@H]1O2	4.94%
Cc1ccc(C(=O)N2CCCC2)c(F)c1F	16.3%
C[C@@H]1CN([C@@H](C)CO)C(=O)c2cccc(NC(=O)Nc3ccc(F)cc3)c2O[C@@H]1CN(C)C(=O)Nc1ccccc1	7.96%
CO[C@H]1CN(C)C(=O)c2ccc(NC(C)=O)cc2OC[C@H](C)N(C(=O)c2ccccc2)C[C@H]1C	3.84%
C=CCN(C(=O)Nc1ccc2c(c1)nc(C)n2C)c1ccccc1	-0.158%
CNC[C@H]1Oc2cc(-c3cccnc3)ccc2S(=O)(=O)N([C@@H](C)CO)C[C@H]1C	-14.4%
CCc1ccc(CNC(=O)C2CCCN(c3nc4ccccc4o3)C2)cc1 (stereo not drawn)	28.3%
O=c1c2ccccc2ncn1CCCCOc1ccccc1F	-4.17%
CO[C@H]1CN(C)C(=O)c2ccc(NC(=O)c3ccccc3F)cc2OC[C@H](C)N(C(=O)c2ccccc2F)C[C@H]1C	-0.874%
C[C@@H]1CN([C@H](C)CO)S(=O)(=O)c2ccc(C#C[C@@H](C)O)cc2O[C@H]1CN(C)CC1CC1	-38.8%
O=C(NCC[C@@H]1CC[C@H](NC(=O)C2CCCCC2)[C@@H](CO)O1)Nc1ccc(Cl)cc1	-9.47%
O=C(c1cc(-c2ccc(F)cc2)on1)N1CCN(c2ccc(F)cc2)CC1	-7.85%
COc1cc(NC(=O)COC(=O)c2cc(S(=O)(=O)N3CCOCC3)ccc2F)cc(OC)c1	117% (active)
O=C(Nc1ccccc1)N1C[C@@H]2[C@H](c3ccccc31)[C@H](CO)N2C(=O)c1ccccn1	-4.63%
O=C(Nc1ccccc1[N+](=O)[O-])C1C(c2ccccc2)=C1c1ccccc1	2.4%
C[C@H]1CN([C@@H](C)CO)C(=O)Cc2cc(NC(=O)CCCN(C)C)ccc2O[C@@H]1CN(C)Cc1ccc(-c2ccccc2)cc1	17.6%

Structure (SMILES)	rescue of ATP level
COc1ccc2[nH]c(=O)c(CN(Cc3cccnc3)S(=O)(=O)c3ccccc3F)cc2c1	-38.6%
COc1cc(/C=N\NC(=O)CNC(=O)c2cccc([N+](=O)[O-])c2)ccc1O	110% (active)
CCN(CC)Cc1cc(C(C)=O)ccc1O	16.6%
COc1ccc(-c2cc(C(=O)n3cnc4ccccc43)c3ccccc3n2)cc1	87.1% (active)
COc1ccccc1-c1ccc2c(c1)O[C@@H](CN(C)CC1CCOCC1)[C@H](C)CN([C@@H](C)CO)S2(=O)=O	-91.2%
O=C(C[C@H]1C=C[C@H](NC(=O)NC2CCCCC2)[C@H](CO)O1)NCc1ccccc1	2.53%
CO[C@@H]1CN(C)C(=O)c2cc(NS(=O)(=O)c3ccc(C)cc3)ccc2OC[C@H](C)N(Cc2nccs2)C[C@@H]1C	1.93%
Cc1ccc(-c2csc(-c3c[nH]c4ccccc34)n2)cc1	102% (active)
CC1(C)Cc2cccc(OCC(=O)Nc3nccs3)c2O1	0.639%
COc1ccc2cc(C(=O)O)n(CC(=O)c3ccccc3)c2c1	107% (active)
O=C(NCc1ccco1)c1cc2sccc2n1Cc1ccc(F)cc1	160% (active)
CCOC(=O)c1c(-c2ccccc2)oc2ccc(OCC(N)=O)cc12	-0.453%
C[C@@H]1CN([C@H](C)CO)C(=O)c2cccc(NC(=O)Nc3cccc4ccccc34)c2O[C@@H]1CN(C)C(=O)Nc1ccc(F)cc1	98.6% (active)
CCCCCC(=O)Nc1ccc(S(=O)(=O)Nc2ccc(Cl)nn2)cc1	-2.2%
CCC(=O)Nc1ccc(C(=O)NNC(=O)c2ccc(Cl)cc2)cc1	-2.53%
O=C(COC(=O)c1cc(S(=O)(=O)N2CCOCC2)ccc1F)NC1CC1	-0.144%
O=C(c1cccnc1)N1CC[C@@H]2[C@@H](CO)Nc3ccc(-c4ccccc4)cc3[C@@H]21	2.73%
Cc1ccc(S(=O)(=O)N/N=C\c2cc3c(cc2[N+](=O)[O-])OCO3)cc1	2.88%
CC1(C(=O)O)CCCN(C(=O)/C=C/c2ccccc2)C1 (stereo not drawn)	2.47%
C[C@H]1CN([C@@H](C)CO)C(=O)c2cc(C#CC3CCCCC3)cnc2O[C@@H]1CN(C)C(=O)Cc1ccccn1	16.9%
Nc1ccc(C(=O)OCC(=O)NC2CCCc3ccccc32)cc1[N+](=O)[O-] (stereo not drawn)	150% (active)
O=C(Nc1nnc(Cc2ccc(Cl)cc2)s1)c1cccnc1	0.36%
O=S(=O)(Cc1ccccc1)NCC[C@@H]1CC[C@@H](NS(=O)(=O)c2ccccc2)[C@@H](CO)O1	1.31%
C[C@H]1CN([C@@H](C)CO)C(=O)c2cccc(NC(=O)Nc3ccc(C(F)(F)F)cc3)c2O[C@H]1CN(C)CC1CCCCC1	88.7% (active)
